From PubChem BioAssay (NCATS)
Results filed as inconclusive are left out. A number with no mark means an inactive call. Active and inactive are the calls of the source. The call rests on the fitted dose curve; in most records, active means well fitted cell-killing curve with a large enough effect; inconclusive means small, poorly fitted or top-dose-only effect; inactive means flat fitted curve, though single readings scatter.

Test: Cell Viability - LYMP2-023 (AID 975); further: nearly all actives have a fitted effect of over 55% in size
Conditions: LYMP2-023 lymphoblastoid cell viability; series mostly up to 92.2 µM; activity change, negative = cytotoxicity: at the top concentration
From the text: NIH Chemical Genomics Center [NCGC]
NIH Molecular Libraries Screening Centers Network [MLSCN]
National Institutes of Environmental Health Sciences [NIEHS]
National Toxicology Program [NTP]
We have developed a 1536-well cell-based assay for quantitative high throughput screening (qHTS) against a number of cell lines to determine in vitro cytotoxicity of small molecules. This particular assay uses a human lymphoblastoid cell line (LYMP2-023) purchased from Coriell Institute for Medical Research.
NCGC Assay Protocol Summary:
The CellTiter-Glo luminescent cell viability assay (Promega) is a homogeneous method to measure the number of viable cells in culture. The end point readout of this assay is based on quantitation of intracellular ATP, an indicator of metabolic activity, using the luciferase reaction. Luciferase catalyzes the oxidation of beetle Luciferin to oxyluciferin and light in the presence of ATP. The luminescent signal is proportional to amount of ATP present.
Using the CellTiter-Glo luminescent cell viability assay, the amount of cellular ATP was measured in the lymphoblastoid cell line with complete culture medium following compound treatment for 24 hours. The assay was performed in opaque white Kalypsys 1536-well plates. In the screen, tetraoctylammonium bromide was used as positive control. Library compounds were measured for their ability to cause acute toxicity in the cell line, as reflected by a decrease in intracellular ATP levels, in a concentration-dependent manner. […] AC50 values were determined from concentration-response data modeled with the standard Hill equation.
qHTS protocol for CellTiter Glo lymphoblastoid cellular assay
[Step] [Parameter] [Value] [Description]
1. Reagent; 5 uL; 2500 lymphoblastoid cells/well
2. Time; 5 hr; 37 C incubation
4. Controls; 23 nL; Tetraoctylammonium bromide 6.4pM to 92 uM
5. Time; 24 hr; 37 C incubation
6. Reagent; 5 uL; CellTiter Glo reagent
7. Time; 30 min; Room Temperature
8. Detection; Luminescence; Viewlux plate reader
Keywords: cell viability, cytotoxicity, lymphoblastoid cell line, luminescence, NTPHTS, NTPHTS_NCGC, NIEHS, DSSTox, MLSMR, MLSCN, NIH Roadmap, qHTS, NCGC
Potency means the concentration at half of the fitted maximal effect.

Compound	activity change, negative = cytotoxicity	Potency
CCCCCCCCCCCCCCCCCC(=O)O	-0.792%	
O=C(O)c1cc(O)c(O)c(O)c1	0.31%	
Oc1ccccc1O	-12.1%	
CN(C)c1ccc(N=NS(=O)(=O)O)cc1	-9.27%	
Nc1ccc(O)c(C(=O)O)c1	-6.06%	
N=C1N=C(N)c2cc3ccccc3cc21		39.8 µM (active)
CN1CCC[C@H]1c1cccnc1	-6.71%	
Nc1ccc(O)c([N+](=O)[O-])c1	-4.31%	
CC(C)NCC(O)COc1cccc2ccccc12 (stereo not drawn)	1.49%	
COc1cc(CNC(=O)CCCC/C=C/C(C)C)ccc1O	-4.03%	
Nc1nc2ccc([N+](=O)[O-])cc2s1	-8.76%	
COc1cc(/C=C/C(=O)CC(=O)/C=C/c2ccc(O)c(OC)c2)ccc1O		50.1 µM (active)
CN(C)CCC(c1ccc(Cl)cc1)c1ccccn1 (stereo not drawn)	-5.08%	
O=c1cc(-c2ccccc2)oc2ccccc12	5.28%	
Nc1ccc([N+](=O)[O-])cc1O	9.43%	
CCCOC(=O)c1ccc(O)cc1	-4.43%	
NCCO	-1.36%	
c1ccc2sc(SSc3nc4ccccc4s3)nc2c1	-2.73%	
O=C(O)/C=C\C(=O)O	0.175%	
S=c1[nH]c2ccccc2s1	-2.02%	
CN(C)c1ccc(C(=C2C=CC(=[N+](C)C)C=C2)c2ccccc2)cc1		0.398 µM (active)
CC1(C)S[C@@H]2[C@H](NC(=O)[C@H](N)c3ccccc3)C(=O)N2[C@H]1C(=O)O	2.12%	
C#C[C@]1(O)CC[C@H]2[C@@H]3CCc4cc(O)ccc4[C@H]3CC[C@@]21C	-1.11%	
